Growth data for eight compounds are collected here from PubChem BioAssay (NCI).

Holding throughout (experiment): NCI-60 one-dose screen, 48 h (100 = growth as untreated, 0 = no growth, -100 = all killed)
Common to all, as to conditions: 10 µM

The subject of test [1] is NCI-H23 lung.
In test [2] the test system is NCI-H226 lung.
Test [3] concerns NCI-H322M lung.
Test [4] concerns HOP-62 NSCLC.
Test [5] relates to NCI-H460 lung.
For test [6], the system named is NCI-H522 lung.
Test [7] relates to A549/ATCC NSCLC.
The test system of test [8] is 786-0 renal.
In test [9] the test system is COLO 205 colon.
Test [10] has as its system DU-145 prostate.
Test [11] has as its system K-562 leukemia.
In test [12] the test system is MALME-3M melanoma.
In test [13] the test system is MDA-MB-231 breast.
The test system of test [14] is RXF 393 renal.
Test [15] relates to SF-268 CNS.
The subject of test [16] is SF-295 CNS.
Test [17] has as its system SF-539 CNS.
For test [18], the system named is UACC-257 melanoma.
Test [19] deals with M14 melanoma.
Test [20] has as its system HCT-15 colon.

Molecules are shown by their SMILES. Compounds without any hit were thinned out: in the full panel of roughly 83,000, 20% have a hit.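 Single-concentration screen, 48 h exposure, 96-well plates. Endpoint: percent growth. Below 10 = active.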 A number with no mark means an inactive call. Active and inactive are the calls of the source.

For the compound `Cn1c([N+](=O)[O-])cnc1/C=C1\Oc2cc(Cl)ccc2C1=O`, the growth was -22.8% (active) in test [1]; 59.5% in [2]; 60.4% in test [3]; 16.5% in test [4]; -32.1% (active) in [5]; -53.8% (active) in test [6]. Further, the growth was 3.98% (active) in [7]; -6.4% (active) in test [8]; -52.9% (active) in [9]; -18.3% (active) in test [10]; 35.8% in [11]; -56.7% (active) in [12]. Moreover, the growth was -27.7% (active) in test [13]; -66.8% (active) in test [14]; -37.4% (active) in test [15]; 38.5% in [16]; 28% in test [17]; -42% (active) in test [18]. The growth was -34.7% (active) in test [19] and 3.55% (active) in test [20].

`CCOC(=O)N1C/C(=C/c2ccc(Cl)cc2)C(=O)/C(=C/c2ccc(Cl)cc2)C1`: the growth in test [1] is 72.1%; in test [2] it was 39.3%; in test [3] it was 79.2%; in [4], 64.7%; in test [5], 77.8%; in test [6], 65.5%. Further, the growth in test [7] was 61.1%; in [8] it was 65.6%; in test [9], 45.3%; in [10], 46.3%; in test [11], 3.7% (active); in test [12], 84.9%. In addition, the growth is 68.3% in test [13]; 47.4% in [14]; 52.3% in [15]; 44.2% in test [16]; 98% in [17]; 94.2% in [18]. Besides, the growth in test [19] was 57.1%; in [20] it was 34.3%.

Consider `Nc1nc(N)c2c(ccc3nccc32)[nH]1`, for which the growth was 50% in [1]; 123% in test [2]; 61% in [3]; 74.8% in [4]; 20% in test [5]; 37.9% in [6]. Also, the growth was 2.16% (active) in test [7]; 35.8% in test [8]; 71.4% in test [9]; 62.2% in test [10]; 16.6% in [11]; 58.7% in test [12]. For the same compound, the growth in test [13] was 73.5%; in [14], 56.5%; in test [15], 46.6%; in test [16], 34.4%; in test [17] it was 57.9%; in [18] it was -9.73% (active). Moreover, the growth in test [19] was 28.7%; in test [20], 46.9%.

For `NC(=O)c1ccc(-c2cccc3c(=O)nc(N4CCOCC4)oc23)cc1`, the growth in test [1] is 92.4%; in test [2], 82.6%; in test [3], 93%; in [4], 95.1%; in test [5], 105%; in test [6] it was 89.5%. Besides, the growth in [7] was 100%; in test [8] it was 100%; in [9] it was 104%; in [10], 103%; in test [11] it was 110%; in test [12] it was 85.4%. Moreover, the growth in [13] was 91.9%; in [14], 104%; in [15] it was 93.8%; in test [16], 93.9%; in test [17] it was 102%; in [18] it was 104%. Also, the growth in [19] was 97.8%; in test [20], 102%.

In the case of `COc1ccc(N=C2C(=Nc3ccc(OC)cc3)N(c3ccc(N(C)C)cc3)C(=S)N2c2ccc(OC)cc2)cc1`, the growth in test [1] is 90.9%; in [2], 104%; in test [3] it was 90.3%; in test [4] it was 64.3%; in [5], 85%; in test [6] it was 84.8%. In addition, the growth in [7] was 90.4%; in [8], 12.3%; in test [9], 109%; in test [10] it was 85.7%; in test [11] it was 61.9%; in test [12], 72.9%. Besides, the growth was 90.2% in test [13]; 106% in [14]; 90.2% in test [15]; 2.47% (active) in test [16]; 54.2% in test [17]; 76.1% in test [18]. Moreover, the growth was 65.3% in test [19] and 74.4% in test [20].

Turning to `O=C1/C(=C\c2ccccc2)CN(C(=O)c2ccccc2)C/C1=C\c1ccccc1`, the growth was 57.5% in test [1]; 37.3% in test [2]; 75.8% in test [3]; 37.1% in test [4]; 60.1% in test [5]; -0.751% (active) in test [6]. For the same compound, the growth is 61.1% in [7]; 2.68% (active) in [8]; 41.5% in test [9]; 24.6% in test [10]; 2.41% (active) in test [11]; -37.5% (active) in test [12]. The growth in test [13] is 7.59% (active); in [14], -21.2% (active); in test [15] it was 23.6%; in test [16] it was 15.7%; in test [17], 69.4%; in test [18] it was 4.53% (active). For the same compound, the figures for the growth in test [19] and in [20] were -49.5% (active) and -18.6% (active), respectively.

Turning to `C=C1c2c(C)nn(-c3ccc(OC)cc3)c2N(C)C23C[C@@H]1C1(C)c4c(C)nn(-c5ccc(OC)cc5)c4N(C)C(C)(C[C@H]12)C3` (stereo not given in full), the growth in test [1] is 33.7%; in test [2], 48.7%; in test [3] it was 62.4%; in [4] it was 59.9%; in [5] it was 6.82% (active); in [6], 47.4%. Further, the growth in test [7] was 15.4%; in [8], 54.3%; in test [9], 23.6%; in test [10] it was 56.2%; in test [11] it was 15.5%; in test [12], 53.9%. Moreover, the growth in [13] is 39.7%; in [14], 67.9%; in test [15], 36.8%; in test [16], 101%; in test [17], 62.5%; in [18], 26.8%. Besides, the figures for the growth in test [19] and in test [20] were 40% and 26.3%, respectively.

Consider `Nc1ccccc1NC(=O)CCCCC(=O)Nc1ccc2c(c1)/C(=C/c1ccc[nH]1)C(=O)N2`, for which the growth was 89.6% in test [1]; 52.2% in test [2]; 63.3% in test [3]; 83% in test [4]; 73.9% in [5]; 37.5% in test [6]. Also, the growth is 92.9% in test [7]; 90.2% in [8]; 87.4% in [9]; 70.7% in test [10]; 99.6% in test [11]; 32.9% in [12]. In addition, the growth in test [13] is 93%; in [14], 62.9%; in test [15] it was 71.9%; in [16] it was 98.4%; in test [17], 53.1%; in test [18], 97.9%. The growth in test [19] was 69.9%; in test [20] it was 92.2%.
